Values joined by “and” are separate entries in the source; they are usually repeats but may differ in a detail not shown here. Equal entries are not always repeated. Records with an inconclusive call do not appear. Some compounds were tested as several samples or in several runs, with calls that do not always agree. Active and inactive are the calls of the source. Unless noted, calls come from the whole dose curve; as a rule, active = well fitted curve in the direction sought with a large enough effect in the repeat runs; inconclusive = weak or mixed curves; inactive = no such curve, though single readings can be large; an effect the other way counts as inactive or inconclusive.

A short description of experiment [1]: qHTS assay to identify aromatase inhibitors - cell viability counter screen (AID 743084).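 Note: cells stimulated with testosterone during compound exposure; nearly all actives have a fitted effect of over 55% in size.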 Note: potency is the fitted concentration of half-maximal effect. Background: Quantitative high-throughput screening tests each substance at several concentrations.
Experiment [2] addresses Aryl hydrocarbon receptor (Homo sapiens) (UniProt P35869). The experiment can be described thus: qHTS assay to identify small molecule that activate the aryl hydrocarbon receptor (AhR) signaling pathway (AID 743085).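 For activation: HG2L7.5c1 human HepG2 liver cells with stably integrated DRE-driven firefly reporter; series mostly up to about 70 µM.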 Note: nearly all actives have a fitted effect of over 15% in size. Note: potency is the fitted concentration of half-maximal effect. The gist of the method:
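Luminescence (ONE-Glo) from a dioxin-responsive-element luciferase reporter in HG2L7.5c1 HepG2 cells after 24 hr compound exposure at 37C; viability measured by CellTiter-Fluor fluorescence beforehand.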

Experiment [3] in a line: qHTS assay to identify small molecule that activate the aryl hydrocarbon receptor (AhR) signaling pathway - cell viability counter screen (AID 743086).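 For viability change, negative = cytotoxic: HepG2 liver cells carrying the AhR DRE luciferase reporter; series mostly up to about 70 µM.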 Note: nearly all actives have a fitted effect of over 45% in size. Note: potency is the fitted concentration of half-maximal effect. Summed up:
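HepG2-AhR-luc (HG2L7.5c1) cells, 4000/well, were preincubated 5 h at 37C, exposed to compound in qHTS format for 24 hr at 37C, then given CellTiter-Fluor for 30 min; viability was read as fluorescence in the reporter wells.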

Experiment [4] can be described thus: qHTS assay to identify small molecule antagonists of the peroxisome proliferator-activated receptor gamma (PPARg) signaling pathway - cell viability counter screen (AID 743194). Note: nearly all actives have a fitted effect of over 55% in size. Note: potency is the fitted concentration of half-maximal effect. To be noted: Potency: co-treated with 50 nM rosiglitazone unless noted. Summed up: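 PPARg-UAS-bla HEK293H cells were plated, rested 5 h at 37 C, then treated with compounds plus rosiglitazone (50 nM final) for 17 h at 37 C; viability was then read by CellTiter-Glo luminescence after 30 min at room temperature.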

Experiment [5] is described as follows: qHTS assay for small molecule agonists of the antioxidant response element (ARE) signaling pathway - cell viability counter screen (AID 743203; calls by dose curve; note: nearly all actives have a fitted effect of over 55% in size; note: potency is the fitted concentration of half-maximal effect). The gist of the method:
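Viability counter screen: stably transfected ARE-bla HepG2 line, 16 hrs compound exposure at 37C/5% CO2, ATP-based CellTiter-Glo luminescence measured in the reporter wells.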

Experiment [6] is described as follows: qHTS assay for small molecule activators of the heat shock response signaling pathway - cell viability counter screen (AID 743209). Note: nearly all actives have a fitted effect of over 50% in size. Note: potency is the fitted concentration of half-maximal effect. Summed up:
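Viability of HSE-bla HeLa cells is measured with CellTiter-Glo in the wells already used for the reporter read. Compound exposure lasts 5 h at 37 C, and luminescence is read after 30 min at room temperature.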

The nature of experiment [7]: qHTS assay for small molecule agonists of the antioxidant response element (ARE) signaling pathway (AID 743202; active = well fitted activation curve with a large enough effect in the signal ratio in the repeat runs, not every such curve was filed as active; the % refers to the signal ratio). The gist of the method:
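Following a 16 h, 37 C exposure of reporter HepG2 cells (ARE-driven beta-lactamase, 2,000 cells/well) to compounds, FRET substrate was applied for 2 h at room temperature and fluorescence intensity recorded.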

Experiment [8] concerns the target Peroxisome proliferator-activated receptor gamma (Homo sapiens) (UniProt P37231). The experiment can be described thus: qHTS assay to identify small molecule antagonists of the peroxisome proliferator-activated receptor gamma (PPARg) signaling pathway (AID 743191; calls by dose curve; note: series mostly up to about 63 µM; nearly all actives have a fitted effect of over 30% in size). The gist of the method: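 GeneBLAzer PPARg UAS-bla HEK293H cells carrying a UAS-driven beta-lactamase reporter were plated at 3000 cells/well, preincubated 5 h at 37C, then given compound for 17 h at 37C; LiveBLAzer B/G FRET substrate was read after 1 h at room temperature.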

Experiment [9] can be described thus: qHTS assay for small molecule activators of the heat shock response signaling pathway (AID 743210; active = well fitted activation curve with a large enough effect in the signal ratio in the repeat runs, with a control signal flat, not every such curve was filed as active; the % refers to the signal ratio; note: series mostly up to about 63 µM). Summed up:
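Heat shock element–beta-lactamase HeLa reporter cells; qHTS with compounds for 5 h at 37 C; detection by FRET substrate fluorescence after 2.5 h at RT.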

For experiment [10], the target named is Peroxisome proliferator-activated receptor gamma (Homo sapiens) (UniProt P37231). As to the kind of experiment: qHTS assay to identify small molecule agonists of the peroxisome proliferator-activated receptor gamma (PPARg) signaling pathway (AID 743094; active = well fitted activation curve with a large enough effect in the signal ratio in the repeat runs, not every such curve was filed as active; the % refers to the signal ratio). Summed up: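 Reporter activation was scored by fluorescence of cleaved LiveBLAzer B/G substrate (1 h, room temperature) in PPARg-bla HEK293H cells previously treated 17 h at 37C with DMSO-dissolved compounds.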
Chain of Peroxisome proliferator-activated receptor gamma (Homo sapiens) (P37231 whole entry, looked up): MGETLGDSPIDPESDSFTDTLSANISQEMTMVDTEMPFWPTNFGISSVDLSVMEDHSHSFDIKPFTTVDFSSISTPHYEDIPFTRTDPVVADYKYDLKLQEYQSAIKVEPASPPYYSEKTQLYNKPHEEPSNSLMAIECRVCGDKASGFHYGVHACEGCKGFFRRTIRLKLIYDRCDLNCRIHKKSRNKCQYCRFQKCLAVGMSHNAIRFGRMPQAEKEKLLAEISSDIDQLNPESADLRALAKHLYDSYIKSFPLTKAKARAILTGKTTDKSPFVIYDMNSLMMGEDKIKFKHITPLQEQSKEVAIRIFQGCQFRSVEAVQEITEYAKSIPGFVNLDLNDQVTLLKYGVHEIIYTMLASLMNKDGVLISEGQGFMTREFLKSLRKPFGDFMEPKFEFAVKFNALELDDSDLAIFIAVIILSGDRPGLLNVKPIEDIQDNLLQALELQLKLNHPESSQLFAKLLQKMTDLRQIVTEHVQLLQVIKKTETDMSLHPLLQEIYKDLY
% is set by controls: 0 for no effect and ±100 for the full control effect.

Chain of Aryl hydrocarbon receptor (Homo sapiens) (P35869 whole entry, looked up): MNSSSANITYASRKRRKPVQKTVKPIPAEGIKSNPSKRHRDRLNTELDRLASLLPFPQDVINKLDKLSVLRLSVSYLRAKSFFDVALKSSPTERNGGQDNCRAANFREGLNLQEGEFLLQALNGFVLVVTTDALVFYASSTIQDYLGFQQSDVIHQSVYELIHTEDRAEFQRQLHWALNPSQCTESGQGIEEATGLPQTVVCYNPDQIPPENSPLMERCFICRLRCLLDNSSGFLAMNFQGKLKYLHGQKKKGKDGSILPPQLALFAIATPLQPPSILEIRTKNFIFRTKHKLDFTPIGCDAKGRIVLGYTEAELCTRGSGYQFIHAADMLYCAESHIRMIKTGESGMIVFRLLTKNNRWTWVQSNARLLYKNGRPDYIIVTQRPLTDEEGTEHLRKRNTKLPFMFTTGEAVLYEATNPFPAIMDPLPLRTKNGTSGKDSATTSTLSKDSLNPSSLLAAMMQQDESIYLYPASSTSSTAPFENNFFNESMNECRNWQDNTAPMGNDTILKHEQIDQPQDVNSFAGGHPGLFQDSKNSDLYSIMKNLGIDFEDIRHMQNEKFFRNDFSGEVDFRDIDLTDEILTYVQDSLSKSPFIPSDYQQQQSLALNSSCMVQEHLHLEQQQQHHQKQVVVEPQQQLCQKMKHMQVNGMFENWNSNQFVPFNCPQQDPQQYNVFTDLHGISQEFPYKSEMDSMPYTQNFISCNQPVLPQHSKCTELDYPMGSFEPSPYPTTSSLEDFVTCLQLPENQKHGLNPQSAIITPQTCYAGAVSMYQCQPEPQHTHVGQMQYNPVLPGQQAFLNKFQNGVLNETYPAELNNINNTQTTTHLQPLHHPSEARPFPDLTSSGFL

Turning to `CC(=O)[O][Pb]([c]1ccccc1)([c]1ccccc1)[c]1ccccc1`, the Potency was 0.193 µM (active) in experiment [1]; 3.86 µM (active) in experiment [3]; 0.11 µM (active) in experiment [4]; 0.172 µM (active) in experiment [5]; 9.77 µM (active) in experiment [6]. For the same compound, the Potency entry in experiment [2] was “inactive”.
In the case of `Cc1ccc2cc3c(ccc4ccccc43)c3c2c1CC3`, the Potency result in experiment [1], in [3], in [4], in [5] and in experiment [6] was “inactive” throughout. In addition, the Potency in experiment [2] was 0.487 µM (active).
As to `O=C(O)[C@H](O)[C@@H](O)C(=O)O`, the Potency entry in [1], in experiment [2], in experiment [3], in experiment [4], in [7] and in experiment [5] was “inactive” throughout. Further, the Potency result in [6] was “inactive”.
Take `CCCCCCC[CH2][Sn]([Cl])([Cl])[CH2]CCCCCCC`: the Potency result in experiment [1] and in [3] was “inactive” throughout. Moreover, the Potency in experiment [2] is 21.7 µM (active); in experiment [4] it was 48.9 µM (active); in experiment [5], 54.4 µM (active); in [6] it was 30.9 µM (active).
With `CCN(CC)C(=S)S`, the Potency in experiment [1] is 8.71 µM (active) and 7.65 µM (active) and 4.86 µM (active); in experiment [3] it was “inactive and 19.2 µM (active) and 30.6 µM (active)”; in experiment [6], 6.98 µM (active) and 2.75 µM (active). Also, the Potency result in experiment [2], in experiment [8] and in [4] was “inactive” in each case.
Turning to `O=[N+]([O-])c1cc(C(F)(F)F)c(Cl)c([N+](=O)[O-])c1Nc1ncc(C(F)(F)F)cc1Cl`, the Potency in [1] was 21.7 µM (active); in [2], 77 µM (active); in [3], 13.7 µM (active); in experiment [4], 1.1 µM (active); in experiment [5] it was 7.7 µM (active); in experiment [6], 6.16 µM (active).
For the compound `O=C(NC(=O)c1c(F)cccc1F)Nc1ccc(Oc2ccc(C(F)(F)F)cc2Cl)cc1F`, the Potency entry in [1], in experiment [2], in experiment [3], in experiment [4], in experiment [5] and in experiment [6] was “inactive” throughout.
As to `CC(C)[C@@H](Nc1ccc(C(F)(F)F)cc1Cl)C(=O)OC(C#N)c1cccc(Oc2ccccc2)c1` (stereo not given in full), the Potency result in experiment [1], in experiment [2], in experiment [3], in experiment [4], in experiment [5] and in [6] was “inactive” each time.
With `Nc1ccccc1-c1ccccc1`, the Potency result in experiment [1], in [2], in [3], in [4] and in [6] was “inactive” in each case.
`C=CC(=O)[O][Sn]([CH2]CCC)([CH2]CCC)[CH2]CCC`: the Potency in [1] was 3.44 µM (active); in experiment [3], 4.33 µM (active); in experiment [4], 0.389 µM (active); in experiment [6], 3.09 µM (active). Moreover, the Potency entry in experiment [2] is “inactive”.
Take `C=Cc1cccc(CCl)c1`: the Potency result in experiment [1], in [2], in experiment [3], in experiment [4], in [5] and in experiment [6] was “inactive” each time. In addition, in [9], the Potency entry was “inactive”.
For the compound `CC(=O)C(Cl)C(=O)N(C)C` (stereo not given), the Potency result in experiment [1], in experiment [2], in experiment [3], in experiment [5], in [6] and in experiment [9] was “inactive” each time.
Consider `CN(C)C(=S)SSC(=S)N(C)C`, for which the Potency in experiment [1] was 944 nM (active) and 75.9 nM (active) and 54.5 nM (active); in [3], “inactive and 154 nM (active)”; in experiment [5], 60.3 µM (active) and 13.7 µM (active) and 18.8 µM (active). Also, the Potency entry in experiment [2] and in [6] was “inactive” each time.
On to `Fc1ccc(C(OCCN2CCN(CCCc3ccccc3)CC2)c2ccc(F)cc2)cc1`, for which the Potency was 26.6 µM (active) in experiment [1] and 16.8 µM (active) in [4]. Besides, in [2], the Potency result is “inactive”.
With `CN1CCc2cc(Cl)c(O)cc2[C@H]2c3ccccc3CC[C@@H]21`, the Potency entry in experiment [1], in [2], in experiment [10], in experiment [4], in [7] and in experiment [5] was “inactive” each time. The Potency entry in experiment [6] and in experiment [9] was “inactive” in each case.
In the case of `CCOP(=O)(OCC)Oc1cc(C)nc(C(C)C)n1`, the Potency entry in experiment [1], in experiment [2], in experiment [3], in experiment [4], in experiment [5] and in [6] was “inactive” each time.
As to `CCN1CCC2(CC1)COc1cc3c(cc12)N(C(=O)c1ccc(-c2ccc(-c4nnc(C)o4)cc2C)cc1)CC3`, the Potency is 39.9 µM (active) in experiment [1]; 28.3 µM (active) in [3]; 7.16 µM (active) in experiment [4]; 7.1 µM (active) in [5]; 45.2 µM (active) in experiment [6]. The Potency result in [2] was “inactive”.
Consider `CC[C@H](C)[C@H]1O[C@]2(C=C[C@@H]1C)C[C@@H]1C[C@@H](C/C=C(\C)[C@@H](O[C@H]3C[C@H](OC)[C@@H](O[C@H]4C[C@H](OC)[C@@H](NC)[C@H](C)O4)[C@H](C)O3)[C@@H](C)/C=C/C=C3\CO[C@@H]4[C@H](O)C(C)=C[C@@H](C(=O)O1)[C@]34O)O2`, for which the Potency in [1] was 9.69 µM (active); in [3], 4.33 µM (active); in experiment [4], 2.45 µM (active); in experiment [5], 4.33 µM (active); in experiment [6], 13.8 µM (active). Also, the Potency entry in experiment [2] is “inactive”.
Turning to `CN`, the Potency entry in experiment [1], in [2], in [3], in [4], in experiment [5] and in experiment [6] was “inactive” throughout. Moreover, the Potency entry in experiment [9] is “inactive”.
For `CCO/N=C(\CC)C1=C(O)CC(c2c(C)cc(C)cc2C)CC1=O` (stereo not given), the Potency entry in [1], in experiment [2], in [3], in experiment [5] and in [9] was “inactive” each time.
On to `CCC[CH2][Sn]([CH2]CCC)([CH2]CCC)[O][Sn]([CH2]CCC)([CH2]CCC)[CH2]CCC`, for which the Potency in experiment [1] is 2.12 µM (active); in experiment [3], 2.67 µM (active); in [4], 0.427 µM (active); in experiment [5], 0.238 µM (active); in [6], 0.38 µM (active). For the same compound, the activation in [2] is -11.8% [at 8.47 µM] (inactive).
In the case of `Cc1cc2c3c(c1)C(c1ccccc1)=N[C@@H](NC(=O)c1ccncc1)C(=O)N3CC2`, the Potency result in experiment [1], in experiment [2], in [3], in experiment [4], in [5] and in [6] was “inactive” each time. In addition, the Potency result in [9] was “inactive”.
`Oc1ccc(Cl)c(Cl)c1`: the Potency result in [1], in experiment [2], in [3], in [5], in experiment [6] and in [9] was “inactive” in each case.
As for `CC(=O)[O-].CC(=O)[O-].CC(=O)[O-].[Sb+3]`, the activity change, negative = cytotoxicity in experiment [1] was 6.01% [at 8.47 µM] (inactive); in experiment [4], -5.68% [at 5.95 µM, co-treated with 50 nM rosiglitazone] (inactive); in experiment [6], 4.7% [at 5.95 µM] (inactive). The activation in [2] is 0.374% [at 8.47 µM] (inactive). For the same compound, the viability change, negative = cytotoxic in experiment [3] is 5.29% [at 8.47 µM] (inactive).
In the case of `O.O.O.O.O.O.O.O=S(=O)([O-])[O-].[Co+2]`, the Potency result in experiment [1], in experiment [2], in experiment [3], in experiment [5] and in experiment [6] was “inactive” in each case.
Take `CCCCn1cc[n+](C)c1` (tested in a mixture with another compound): the Potency result in [1], in [2], in [3], in experiment [4], in [5] and in [6] was “inactive” throughout.
Take `O=C(N[C@@H]1N=C(c2ccccc2F)c2cccc3c2N(CC3)C1=O)c1cc2ccccc2[nH]1`: the Potency entry in experiment [1], in experiment [3], in experiment [4] and in experiment [6] was “inactive” throughout. Further, the Potency in experiment [2] was 0.0668 µM (active).
`CC(=O)[O-].CC(=O)[O-].[Co+2]`: the Potency result in [1], in [2], in experiment [3], in experiment [4], in experiment [5] and in [6] was “inactive” in each case.
Take `CC1(C)[C@H](/C=C2\CCSC2=O)[C@@H]1C(=O)OCc1coc(Cc2ccccc2)c1`: the Potency result in experiment [1], in experiment [2], in [3], in [4] and in experiment [6] was “inactive” each time.
Take `CCCCn1cc[n+](C)c1.[Cl][Fe-]([Cl])([Cl])[Cl]`: the Potency result in [1], in [2], in experiment [3], in experiment [5] and in experiment [6] was “inactive” throughout.
In the case of `CCC[CH2][Sn]([CH2]CCC)([O]C(C)=O)[O]C(C)=O`, the Potency in experiment [1] is 13.8 µM (active); in experiment [4], 2.78 µM (active); in experiment [5], 6.17 µM (active). Moreover, the Potency entry in experiment [2] is “inactive”.
For the compound `O=[N+]([O-])[O-].[Tl+]`, the Potency entry in experiment [1], in experiment [2], in experiment [3], in experiment [4] and in [6] was “inactive” in each case.
For the compound `Clc1ccc(C2(Cn3cncn3)OCCO2)c(Cl)c1`, the Potency entry in [1], in experiment [2], in [3], in experiment [4], in [5] and in [6] was “inactive” each time. Also, the Potency result in experiment [9] is “inactive”.
